biological target: Neurogenic locus notch homolog protein 2 (Homo sapiens) (UniProt Q04721); experiment: Notch2 binders on small-molecule microarrays, primary screen, biochemical, small-molecule microarray, 635 nm fluorescence, stem cell growth factors (AID 1073); conditions: Notch2 binding, higher = more signal
Sequence (Q04721 whole entry, looked up): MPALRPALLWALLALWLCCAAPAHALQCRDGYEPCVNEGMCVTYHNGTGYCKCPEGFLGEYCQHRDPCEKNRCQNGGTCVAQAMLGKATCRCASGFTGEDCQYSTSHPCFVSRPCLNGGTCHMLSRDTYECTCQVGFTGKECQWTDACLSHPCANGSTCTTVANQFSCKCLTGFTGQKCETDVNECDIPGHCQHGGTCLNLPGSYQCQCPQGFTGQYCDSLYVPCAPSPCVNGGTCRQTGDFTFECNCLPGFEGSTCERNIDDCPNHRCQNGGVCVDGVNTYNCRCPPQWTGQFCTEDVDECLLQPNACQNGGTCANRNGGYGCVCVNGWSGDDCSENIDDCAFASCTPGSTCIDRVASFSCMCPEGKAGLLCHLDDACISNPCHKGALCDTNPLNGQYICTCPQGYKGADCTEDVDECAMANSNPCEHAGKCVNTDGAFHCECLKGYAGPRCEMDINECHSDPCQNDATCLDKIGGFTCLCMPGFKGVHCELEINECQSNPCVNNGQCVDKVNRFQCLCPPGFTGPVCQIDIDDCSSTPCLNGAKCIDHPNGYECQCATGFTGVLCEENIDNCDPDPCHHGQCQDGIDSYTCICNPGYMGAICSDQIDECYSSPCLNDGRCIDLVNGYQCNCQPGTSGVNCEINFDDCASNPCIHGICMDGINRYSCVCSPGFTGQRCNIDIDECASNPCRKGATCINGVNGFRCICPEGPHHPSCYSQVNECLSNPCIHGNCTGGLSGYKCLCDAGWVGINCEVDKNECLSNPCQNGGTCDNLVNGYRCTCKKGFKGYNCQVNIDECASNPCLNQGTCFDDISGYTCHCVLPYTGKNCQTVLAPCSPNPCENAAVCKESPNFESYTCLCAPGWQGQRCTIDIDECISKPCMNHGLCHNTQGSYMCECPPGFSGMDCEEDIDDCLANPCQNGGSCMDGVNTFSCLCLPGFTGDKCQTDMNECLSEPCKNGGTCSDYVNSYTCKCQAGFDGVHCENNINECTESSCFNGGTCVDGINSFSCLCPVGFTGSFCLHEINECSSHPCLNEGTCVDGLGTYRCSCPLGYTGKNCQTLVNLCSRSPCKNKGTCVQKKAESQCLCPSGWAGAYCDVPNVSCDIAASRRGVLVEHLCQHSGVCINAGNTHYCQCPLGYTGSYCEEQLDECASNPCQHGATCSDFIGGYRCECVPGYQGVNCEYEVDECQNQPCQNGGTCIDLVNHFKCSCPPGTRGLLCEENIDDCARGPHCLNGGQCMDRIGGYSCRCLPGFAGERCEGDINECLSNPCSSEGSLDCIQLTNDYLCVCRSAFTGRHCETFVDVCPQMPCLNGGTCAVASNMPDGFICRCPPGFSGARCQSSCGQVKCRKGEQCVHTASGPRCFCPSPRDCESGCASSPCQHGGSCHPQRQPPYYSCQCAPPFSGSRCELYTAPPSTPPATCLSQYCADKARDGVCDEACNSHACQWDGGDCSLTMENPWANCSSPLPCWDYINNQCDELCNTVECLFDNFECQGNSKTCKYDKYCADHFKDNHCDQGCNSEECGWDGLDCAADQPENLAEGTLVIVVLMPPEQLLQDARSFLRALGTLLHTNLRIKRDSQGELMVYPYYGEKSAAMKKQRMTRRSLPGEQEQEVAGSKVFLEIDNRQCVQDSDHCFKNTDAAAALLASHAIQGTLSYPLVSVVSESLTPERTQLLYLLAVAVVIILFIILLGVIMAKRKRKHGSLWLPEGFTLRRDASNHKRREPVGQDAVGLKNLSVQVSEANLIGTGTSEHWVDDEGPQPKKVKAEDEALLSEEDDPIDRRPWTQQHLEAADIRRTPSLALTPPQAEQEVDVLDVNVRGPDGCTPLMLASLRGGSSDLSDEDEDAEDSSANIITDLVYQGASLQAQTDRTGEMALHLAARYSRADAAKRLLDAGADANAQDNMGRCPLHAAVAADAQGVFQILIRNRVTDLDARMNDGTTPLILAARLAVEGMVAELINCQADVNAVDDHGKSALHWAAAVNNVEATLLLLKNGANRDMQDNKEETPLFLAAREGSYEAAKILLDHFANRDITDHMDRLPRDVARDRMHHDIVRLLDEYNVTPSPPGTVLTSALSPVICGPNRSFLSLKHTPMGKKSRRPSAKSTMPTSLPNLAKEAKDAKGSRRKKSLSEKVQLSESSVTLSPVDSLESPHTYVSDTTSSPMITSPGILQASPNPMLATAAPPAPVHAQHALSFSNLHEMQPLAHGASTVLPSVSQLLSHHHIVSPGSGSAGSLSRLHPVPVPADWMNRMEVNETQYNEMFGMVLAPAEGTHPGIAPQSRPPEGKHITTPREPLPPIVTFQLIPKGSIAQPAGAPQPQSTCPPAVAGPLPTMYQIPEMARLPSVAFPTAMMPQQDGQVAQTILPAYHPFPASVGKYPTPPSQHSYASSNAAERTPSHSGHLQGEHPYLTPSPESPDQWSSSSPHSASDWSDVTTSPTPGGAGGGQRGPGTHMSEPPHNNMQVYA

Row | Structure (SMILES) | composite z-score
1 | COc1ccc(O[C@H]2C=C[C@@H](c3ccccc3)O[C@@H]2COC(=O)CCC(C)=NOC(C)CN2CCCc3nc(C)c(C)cc32)cc1 (some centres not stated) | 0.571
2 | COC(=O)[C@H](C)NC(=O)CCC1CC(OC(=O)NCc2cccc3ccccc23)CC2(CCCC(COC(=O)NCC(c3ccccc3)c3ccccc3)O2)O1 (some centres not stated) | 1.23
3 | C=COC[C@@H]1CN2[C@@H](CC[C@@H](C)[C@@H]2c2ccc(Br)cc2)C(=O)O1 | -0.898
4 | CCOC(=O)[C@H](CC(C)C)NC(=O)CCC1CC(OC(=O)NCc2cccc3ccccc23)CC2(CCCC(COC(=O)NCCC(C)C)O2)O1 (some centres not stated) | 0.193
5 | CCOC(=O)[C@H](Cc1ccccc1)NC(=O)CCC1CC(OC(=O)NCCc2ccc(F)cc2)CC2(CCCC(COC(=O)NCCc3ccccc3OC)O2)O1 (some centres not stated) | 0.879
6 | CO[C@H](C1CCCCC1)[C@H](C)C=CCC(=O)OCCCc1ccccc1 | -0.163
7 | O=C1C[C@@H](O)[C@@H](O)[C@@H]2[C@@H]3C(=O)N(Cc4ccccc4)C(=O)[C@@H]3CC[C@@H]12 | 0.474
8 | CCN1C(=O)[C@H]2[C@H]3[C@H](O)[C@H](O)CC(=NOCC(C)C)[C@@H]3CC[C@H]2C1=O | 1.23
9 | COC(=O)CC=C[C@@H](C)[C@@H](C=NOC[C@H]1O[C@H](c2ccccc2)C=C[C@@H]1Oc1ccc(OC)cc1)OC | -0.639
10 | CC(CCN1CCc2nc(-c3ccccc3)c(-c3ccccc3)cc2C1)=NOC[C@@H](O)[C@H]1O[C@@H]2OC(C)(C)O[C@@H]2[C@H]1O | 0.331
11 | O=C(NN=C1C[C@@H](O)[C@@H](O)[C@@H]2[C@@H]3C(=O)N(C4CCCCC4)C(=O)[C@@H]3CC[C@@H]12)OCc1ccccc1 | -0.103
12 | COc1ccc(O[C@H]2C=C[C@@H](c3ccccc3)O[C@@H]2CON=C(C)CCC(=O)OC[C@H]2O[C@H](c3ccccc3)C=C[C@@H]2Oc2ccc(OC)cc2)cc1 | -1.5
